Compounds with a hit are over-represented: about 3.6% of the library has one in this group of screens.
Mtb hypoxia rep: Mtb hypoxia fluorescent reporter inhibition; M. tuberculosis hypoxia-regulated fluorescent reporter, fluorescence; fluorescence inhibition, % (no concentration beside the values); hit rate 0.1% among 300,000; AID 1159583; in the data active means fluorescence inhibition mostly above about 23%, no sharp cut-off; inactive means mostly below about 17%
Mtb bLac sens: beta-lactam sensitization of Mtb H37Rv | M. tuberculosis H37Rv growth with meropenem, percent inhibition | inhibition, % at 25 µM | hit rate 0.27% among 330,000; call rule not given here;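 further: growth measured after seven days incubation then overnight dye step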
DUSP3 inh: DUSP3 (human) phosphatase inhibition; AID 1654; recombinant VHR phosphatase, pNPP absorbance; inhibition, % at 13.3 µM; P51452; hit rate 0.52% among 290,000; in the data active means inhibition above about 50%
Target sequence (P51452 whole entry, looked up): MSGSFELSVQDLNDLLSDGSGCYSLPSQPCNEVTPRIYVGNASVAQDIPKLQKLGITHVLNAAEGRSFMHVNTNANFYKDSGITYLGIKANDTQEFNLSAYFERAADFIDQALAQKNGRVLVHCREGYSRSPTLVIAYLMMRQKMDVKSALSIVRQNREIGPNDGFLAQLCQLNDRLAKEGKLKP
GDH-TPI inh: GDH-TPI coupled enzyme inhibition counter-screen. GDH-TPI coupled enzyme counterscreen, NADH absorbance. inhibition, % at 4.8 µM. hit rate 1.2% among 360,000. AID 588335; in the data active means inhibition above about 30%
Mtb FBA inh: Mtb fructose-bisphosphate aldolase inhibition; P9WQA3; purified M. tuberculosis FBA, fluorescence read-out; inhibition, % at 1 µM; hit rate 2.3% among 360,000; AID 588726; in the data active means inhibition above about 27%
Target sequence (P9WQA3 whole entry, looked up): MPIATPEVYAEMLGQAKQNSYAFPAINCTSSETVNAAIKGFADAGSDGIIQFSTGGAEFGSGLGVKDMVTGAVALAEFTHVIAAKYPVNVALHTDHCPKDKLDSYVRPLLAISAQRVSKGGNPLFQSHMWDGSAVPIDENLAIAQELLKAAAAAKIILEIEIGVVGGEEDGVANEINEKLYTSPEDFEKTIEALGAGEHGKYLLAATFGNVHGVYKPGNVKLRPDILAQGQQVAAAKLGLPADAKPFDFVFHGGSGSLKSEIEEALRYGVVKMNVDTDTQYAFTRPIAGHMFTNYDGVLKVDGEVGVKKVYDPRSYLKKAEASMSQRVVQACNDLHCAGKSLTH
Each line names hits and unclear results; the compound was inactive in the other large screens.

NC(=O)c1ccc(C(=O)NN=C(Cc2ccccc2)c2ccccc2)cc1	none (no result: Mtb bLac sens, DUSP3 inh, GDH-TPI inh, Mtb FBA inh)
Cc1ccsc1C=NNC(=O)CCc1c(C)n[nH]c1C	none (no result: Mtb bLac sens, DUSP3 inh, GDH-TPI inh, Mtb FBA inh)
COc1ccc2nc(/C=N/NC(=O)CCNC(=O)OC(C)(C)C)ccc2c1	GDH-TPI inh 52, Mtb FBA inh 69 (no result: Mtb hypoxia rep)
O=C(CN1CCN(c2ccccn2)CC1)Nc1ccccc1F	DUSP3 inh 57.0
COC(=O)Cc1ccc(NC(=S)N2CCN(c3cccc(O)c3)CC2)cc1	DUSP3 inh 55 (no result: Mtb hypoxia rep)
Cc1nn(C)c(C)c1/C=C1/SC(=S)NC1=O	GDH-TPI inh 34.5
COc1ccc(O)c(C=NN=Cc2cccc([N+](=O)[O-])c2)c1	none (no result: Mtb bLac sens, DUSP3 inh, GDH-TPI inh, Mtb FBA inh)
COc1ccccc1N1CCN(C(=O)COc2cc(C)cc3oc(=O)cc(C)c23)CC1	none
CC(=O)C1=C(C)N(Cc2ccccc2)C(=O)NC1c1cccc(F)c1 (stereo unspecified)	none (no result: Mtb bLac sens, DUSP3 inh, GDH-TPI inh, Mtb FBA inh)
COc1cccc(/C=C2\SC(=O)N(CCC(=O)N3CCCCC3CCO)C2=O)c1 (stereo unspecified)	GDH-TPI inh 30.8
COC(=O)[C@]1(CC(C)C)N[C@H](c2ccc(-c3ccc(OC)cc3)cc2)[C@@H]2C(=O)N(C)C(=O)[C@@H]21	Mtb FBA inh 132 (no result: Mtb hypoxia rep, DUSP3 inh)
CN1CCN(c2ccc(-c3cccc4nccn34)cn2)CC1	Mtb FBA inh active (no result: Mtb hypoxia rep, Mtb bLac sens, DUSP3 inh)
CCOC(=O)C(=CNc1ccc2c(c1)CCN2C(C)=O)C(=O)OCC	GDH-TPI inh 35
CCc1cc2c3c(c(=O)oc2cc1O)CCCC3	Mtb FBA inh active (no result: Mtb hypoxia rep)
CCOC(=O)c1ccc(N=Cc2nc(-c3ccccc3)oc2OC(C)=O)cc1	none
Cc1ccc2nc(-c3ccc(NC(=O)CN4CCN(c5ccccn5)CC4)cc3)sc2c1	Mtb FBA inh 39.9
Cc1cccc(-n2c(=O)c(C#N)cc3c(=O)n4ccccc4nc32)c1	Mtb FBA inh active
COC(=O)c1ccc(-c2ccc(/C=N/NC(=O)Cc3nnc(N)s3)o2)cc1	GDH-TPI inh 37, Mtb FBA inh 28 (no result: Mtb hypoxia rep)
O=C(O)CCCN1C(=O)/C(=C/c2ccncc2)SC1=S	GDH-TPI inh 38
Cc1cccc(C(=O)N(Cc2nc3ccccc3c(=O)[nH]2)C2CCCCC2)c1	DUSP3 inh 52
COc1ccc(/C=N/NC(=O)C(=O)Nc2ccccn2)cc1OC	GDH-TPI inh 42.9 (no result: Mtb hypoxia rep)
COc1cccc(CNC(=O)CCNC(=O)c2ccccc2OC)c1	none
COC(=O)NN=Cc1cn(CCOc2cccc(OC)c2)c2ccccc12	none (no result: Mtb bLac sens, DUSP3 inh, GDH-TPI inh, Mtb FBA inh)
COc1ccc(C=NNC(=O)CNC(=O)C2COc3ccccc3O2)cc1[N+](=O)[O-] (stereo unspecified)	none (no result: Mtb bLac sens, DUSP3 inh, GDH-TPI inh, Mtb FBA inh)
O=C(NNC(=O)C1[C@H]2CCCC[C@@H]12)c1ccc(=O)oc1 (stereo partly specified)	GDH-TPI inh 39
NS(=O)(=O)c1ccc(N2N=C(c3ccc(Br)cc3)CC2c2ccc(F)cc2)cc1 (stereo unspecified)	Mtb FBA inh active
COc1ccc(NC(=O)CN2C(=O)S/C(=C/c3cccn3-c3ccc(C(=O)O)cc3)C2=O)cc1	DUSP3 inh 57 (no result: Mtb hypoxia rep)
CCC(C)NC(=O)CCC(=O)OC1O[C@H]2OC3(C)CC[C@H]4[C@H](C)CCC(C1C)C24OO3 (stereo partly specified)	Mtb hypoxia rep 74
COC(=O)C1=C(c2ccc(C(C)=O)cc2)CC2CCC1N2C(=O)NCCOc1ccccc1Cl (stereo unspecified)	none (no result: Mtb bLac sens, DUSP3 inh, GDH-TPI inh, Mtb FBA inh)
Cc1c(OCc2nn[nH]n2)ccc2c3c(c(=O)oc12)CCCC3	Mtb FBA inh 124
COc1ccc(/C=C/C(=O)OCC(=O)NC2CCCCCCC2)cc1	none (no result: DUSP3 inh)
C/C(=N\NC(=O)c1cccnc1)c1ccccc1	DUSP3 inh 58.7 (no result: Mtb hypoxia rep)
CC(=O)Oc1ccc(C2=NN(c3ccccc3)C(c3ccccc3)C2)cc1 (stereo unspecified)	Mtb FBA inh 128.9
CC1CN(C(C)CO)C(=O)c2cccc(NS(=O)(=O)c3ccccc3)c2OC1CN(C)CC1CCCCC1 (stereo unspecified)	none (no result: Mtb bLac sens, DUSP3 inh, GDH-TPI inh, Mtb FBA inh)
COc1cc(C=NNc2cc(C)nc(NS(=O)(=O)c3ccccc3)n2)ccc1O	none (no result: Mtb bLac sens, DUSP3 inh, GDH-TPI inh, Mtb FBA inh)
COc1ccc(-c2cn3nc(SCC(=O)NCC4CCCO4)ccc3n2)cc1 (stereo unspecified)	Mtb FBA inh 128
O=C(CN1CCCCCCC1)NN=Cc1ccccc1F	none (no result: Mtb bLac sens, DUSP3 inh, GDH-TPI inh, Mtb FBA inh)
CCC1(C)Cc2ccccc2-c2nc[nH]c(=O)c21 (stereo unspecified)	none
COc1cc(C(=O)Nc2ccc3c(c2)CCN3C(C)=O)cc(OC)c1OC	none
Cc1ccc([N+](=O)[O-])cc1-c1ccc(/C=N/NC(=O)CN2CCOCC2)o1	GDH-TPI inh 40 (no result: Mtb hypoxia rep)
Cc1c(C(=O)N2CCN(S(=O)(=O)c3ccc(F)cc3)CC2)oc2ccccc12	Mtb hypoxia rep 38.7 (no result: DUSP3 inh)
O=c1c(=Cc2ccc(O)cc2)sc2nc(-c3ccccc3)c(-c3ccccc3)n12	none (no result: Mtb bLac sens, DUSP3 inh, GDH-TPI inh, Mtb FBA inh)
Nc1c(S(=O)(=O)c2ccccc2)c2nc3ccccc3nc2n1C1CC1	none
OCCNc1ncnc2c1sc1nc(N3CCOCC3)c3c(c12)CCC3	none

From PubChem
